Assay results reported in PubChem BioAssay AID1159580 (chemical genetic matrix, 2015).
Among all 5,500 compounds or so, about 2,000 (36%) were called active. About 18% were inconclusive and are not listed. Cut-off read from the data, not from the text of the source: active = normalized growth mostly below about 0.91 (no sharp cut-off); inconclusive = no clear call, values can overlap the other calls; inactive = mostly above about 0.92. Some of the results follow.

Assay: chemical genetic growth profiling, strain panel (AID 1159580);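 note: tested at 20 µM; growth read once vehicle control cultures reached saturation at 30 °C; 1 = growth at the plate median or of vehicle wells; lower values mean less growth of the strain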
Details: growth OD

Measured: normalized growth

CC(=O)NC(=O)/C(C#N)=C/N1CCN(Cc2ccccc2)CC1
inactive: S. cerevisiae deletion strains, locus YAL013W, strain DEP1, stronger effect = lower value 0.987 | S. cerevisiae deletion strains, locus YBR229C, strain ROT2, stronger effect = lower value 0.989 | S. cerevisiae deletion strains, locus YDL101C, strain DUN1, stronger effect = lower value 1.01 | S. cerevisiae deletion strains, locus YDL134C, strain PPH21, stronger effect = lower value 1.01 | S. cerevisiae deletion strains, locus YDR150W, strain NUM1, stronger effect = lower value 0.969 | S. cerevisiae deletion strains, locus YEL061C, strain CIN8, stronger effect = lower value 0.996 | S. cerevisiae deletion strains, locus YGR078C, strain PAC10, stronger effect = lower value 0.994 | S. cerevisiae deletion strains, locus YHR030C, strain SLT2, stronger effect = lower value 0.947 | S. cerevisiae deletion strains, locus YHR087W, strain rtc3, stronger effect = lower value 0.994 | S. cerevisiae deletion strains, locus YJR043C, strain POL32, stronger effect = lower value 0.976 | S. cerevisiae deletion strains, locus YJR075W, strain HOC1, stronger effect = lower value 1.01 | S. cerevisiae deletion strains, locus YKL190W, strain CNB1, stronger effect = lower value 1 | S. cerevisiae deletion strains, locus YLR039C, strain RIC1, stronger effect = lower value 1.01 | S. cerevisiae deletion strains, locus YLR058C, strain SHM2 (second series), stronger effect = lower value 0.988 | S. cerevisiae deletion strains, locus YLR085C, strain ARP6, stronger effect = lower value 1.07 | S. cerevisiae deletion strains, locus YLR262C, strain YPT6, stronger effect = lower value 0.982 | S. cerevisiae deletion strains, locus YML094W, strain GIM5, stronger effect = lower value 1.01 | S. cerevisiae deletion strains, locus YMR219W, strain ESC1, stronger effect = lower value 1 | S. cerevisiae deletion strains, locus YMR263W, strain SAP30, stronger effect = lower value 0.997 | S. cerevisiae deletion strains, locus YMR307W, strain GAS1, stronger effect = lower value 1.11 | S. cerevisiae deletion strains, locus YNL128W, strain TEP1, stronger effect = lower value 0.981 | S. cerevisiae deletion strains, locus YNL153C, strain GIM3, stronger effect = lower value 0.977 | S. cerevisiae deletion strains, locus YNL298W, strain CLA4 (second series), stronger effect = lower value 0.95 | S. cerevisiae deletion strains, locus YNL322C, strain KRE1, stronger effect = lower value 0.991 | S. cerevisiae deletion strains, locus YNR030W, strain Alg12, stronger effect = lower value 0.987 | S. cerevisiae deletion strains, locus YPL055C, strain LGE1, stronger effect = lower value 1.05 | S. cerevisiae deletion strains, locus YPL241C, strain CIN2, stronger effect = lower value 0.989 | S. cerevisiae deletion strains, locus YPR135W, strain CTF4, stronger effect = lower value 0.886 | S. cerevisiae strains, strain wild type, stronger effect = lower value 0.974

CC(=O)OC[C@H]1O[C@@H](Oc2cc(OC(C)=O)c3c(=O)cc(-c4ccc(OC(C)=O)cc4)oc3c2)[C@H](OC(C)=O)[C@@H](OC(C)=O)[C@@H]1OC(C)=O
inactive: S. cerevisiae deletion strains, locus YAL021C, strain ccr4, stronger effect = lower value 1.04 | S. cerevisiae deletion strains, locus YAL026C, strain drs2, stronger effect = lower value 1 | S. cerevisiae deletion strains, locus YAL030W, strain snc1, stronger effect = lower value 1.01 | S. cerevisiae deletion strains, locus YBL061C, strain skt5, stronger effect = lower value 0.981 | S. cerevisiae deletion strains, locus YBR009C, strain hhf1, stronger effect = lower value 0.998 | S. cerevisiae deletion strains, locus YBR023C, strain chs3, stronger effect = lower value 0.999 | S. cerevisiae deletion strains, locus YBR171W, strain sec66, stronger effect = lower value 0.981 | S. cerevisiae deletion strains, locus YBR231C, strain swc5, stronger effect = lower value 0.955 | S. cerevisiae deletion strains, locus YBR279W, strain paf1, stronger effect = lower value 0.997 | S. cerevisiae deletion strains, locus YCL011C, strain gbp2, stronger effect = lower value 1 | S. cerevisiae deletion strains, locus YCL016C, strain dcc1, stronger effect = lower value 1.06 | S. cerevisiae deletion strains, locus YCL069W, strain vba3, stronger effect = lower value 0.979 | S. cerevisiae deletion strains, locus YCR088W, strain abp1, stronger effect = lower value 0.989 | S. cerevisiae deletion strains, locus YDL005C, strain med2, stronger effect = lower value 0.977 | S. cerevisiae deletion strains, locus YDL040C, strain nat1, stronger effect = lower value 1.02 | S. cerevisiae deletion strains, locus YDR001C, strain nth1, stronger effect = lower value 1 | S. cerevisiae deletion strains, locus YDR069C, strain doa4, stronger effect = lower value 0.953 | S. cerevisiae deletion strains, locus YDR137W, strain rgp1, stronger effect = lower value 1.09 | S. cerevisiae deletion strains, locus YDR159W, strain sac3, stronger effect = lower value 0.963 | S. cerevisiae deletion strains, locus YDR195W, strain ref2 0.936 | S. cerevisiae deletion strains, locus YDR297W, strain sur2, stronger effect = lower value 0.988 | S. cerevisiae deletion strains, locus YDR334W, strain swr1, stronger effect = lower value 0.979 | S. cerevisiae deletion strains, locus YDR335W, strain msn5, stronger effect = lower value 0.989 | S. cerevisiae deletion strains, locus YDR392W, strain spt3, stronger effect = lower value 0.966 | S. cerevisiae deletion strains, locus YEL003W, strain gim4, stronger effect = lower value 0.979 | S. cerevisiae deletion strains, locus YEL037C, strain rad23, stronger effect = lower value 0.986 | S. cerevisiae deletion strains, locus YEL061C, strain CIN8 (second series), stronger effect = lower value 0.999 | S. cerevisiae deletion strains, locus YER015W, strain faa2, stronger effect = lower value 1 | S. cerevisiae deletion strains, locus YER016W, strain bim1, stronger effect = lower value 1.02 | S. cerevisiae deletion strains, locus YER111C, strain swi4, stronger effect = lower value 1.03 | S. cerevisiae deletion strains, locus YER155C, strain BEM2 (second series), stronger effect = lower value 0.985 | S. cerevisiae deletion strains, locus YFR010W, strain ubp6, stronger effect = lower value 0.975 | S. cerevisiae deletion strains, locus YGL167C, strain pmr1, stronger effect = lower value 0.992 | S. cerevisiae deletion strains, locus YGL173C, strain kem1, stronger effect = lower value 0.973 | S. cerevisiae deletion strains, locus YGL227W, strain vid30, stronger effect = lower value 0.995 | S. cerevisiae deletion strains, locus YGL240W, strain doc1, stronger effect = lower value 0.983 | S. cerevisiae deletion strains, locus YGL253W, strain hxk2, stronger effect = lower value 0.968 | S. cerevisiae deletion strains, locus YHR013C, strain ard1, stronger effect = lower value 1.01 | S. cerevisiae deletion strains, locus YHR027C, strain rpn1, stronger effect = lower value 1.01 | S. cerevisiae deletion strains, locus YHR142W, strain chs7, stronger effect = lower value 1.02 | S. cerevisiae deletion strains, locus YJL092W, strain hpr5, stronger effect = lower value 0.995 | S. cerevisiae deletion strains, locus YJL095W, strain BCK1 (second series), stronger effect = lower value 1.04 | S. cerevisiae deletion strains, locus YJL115W, strain asf1, stronger effect = lower value 0.98 | S. cerevisiae deletion strains, locus YJL129C, strain trk1, stronger effect = lower value 0.984 | S. cerevisiae deletion strains, locus YJL154C, strain vps35, stronger effect = lower value 0.98 | S. cerevisiae deletion strains, locus YJL164C, strain tpk1, stronger effect = lower value 1.02 | S. cerevisiae deletion strains, locus YJL166W, strain qcr8, stronger effect = lower value 0.989 | S. cerevisiae deletion strains, locus YJL187C, strain SWE1, stronger effect = lower value 1 | S. cerevisiae deletion strains, locus YKL160W, strain elf1, stronger effect = lower value 1.02 | S. cerevisiae deletion strains, locus YKR026C, strain gcn3, stronger effect = lower value 0.977 | S. cerevisiae deletion strains, locus YKR091W, strain srl3, stronger effect = lower value 0.999 | S. cerevisiae deletion strains, locus YLL001W, strain dnm1, stronger effect = lower value 0.947 | S. cerevisiae deletion strains, locus YLL026W, stronger effect = lower value 0.99 | S. cerevisiae deletion strains, locus YLL041C, strain sdh2, stronger effect = lower value 0.991 | S. cerevisiae deletion strains, locus YLR027C, strain aat2, stronger effect = lower value 0.981 | S. cerevisiae deletion strains, locus YLR221C, strain rsa3, stronger effect = lower value 0.971 | S. cerevisiae deletion strains, locus YLR258W, strain gsy2, stronger effect = lower value 1.01 | S. cerevisiae deletion strains, locus YLR262C, strain YPT6 (second series), stronger effect = lower value 0.998 | S. cerevisiae deletion strains, locus YLR320W, strain mms22, stronger effect = lower value 0.993 | S. cerevisiae deletion strains, locus YLR342W, strain FKS1, stronger effect = lower value 0.985 | S. cerevisiae deletion strains, locus YLR357W, strain rsc2, stronger effect = lower value 0.967 | S. cerevisiae deletion strains, locus YLR370C, strain arc18, stronger effect = lower value 0.981 | S. cerevisiae deletion strains, locus YLR384C, strain iki3, stronger effect = lower value 0.965 | S. cerevisiae deletion strains, locus YML120C, strain ndi1, stronger effect = lower value 0.998 | S. cerevisiae deletion strains, locus YMR058W, strain fet3, stronger effect = lower value 0.994 | S. cerevisiae deletion strains, locus YMR125W, strain sto1, stronger effect = lower value 1 | S. cerevisiae deletion strains, locus YMR129W, stronger effect = lower value 0.987 | S. cerevisiae deletion strains, locus YMR205C, strain PFK2, stronger effect = lower value 1.01 | S. cerevisiae deletion strains, locus YMR231W, strain pep5, stronger effect = lower value 0.969 | S. cerevisiae deletion strains, locus YNL071W, strain lat1, stronger effect = lower value 0.998 | S. cerevisiae deletion strains, locus YNL209W, strain ssb2, stronger effect = lower value 1 | S. cerevisiae deletion strains, locus YNL248C, strain rpa49, stronger effect = lower value 0.961 | S. cerevisiae deletion strains, locus YNL322C, strain KRE1 (second series), stronger effect = lower value 1.01 | S. cerevisiae deletion strains, locus YNR049C, strain mso1, stronger effect = lower value 0.989 | S. cerevisiae deletion strains, locus YOR001W, strain rrp6, stronger effect = lower value 0.953 | S. cerevisiae deletion strains, locus YOR070C, strain gyp1, stronger effect = lower value 1.06 | S. cerevisiae deletion strains, locus YOR080W, strain dia2, stronger effect = lower value 0.98 | S. cerevisiae deletion strains, locus YOR083W, strain WHI5, stronger effect = lower value 1.03 | S. cerevisiae deletion strains, locus YOR106W, strain vam3, stronger effect = lower value 1.01 | S. cerevisiae deletion strains, locus YOR265W, strain rbl2, stronger effect = lower value 0.992 | S. cerevisiae deletion strains, locus YOR270C, strain vph1, stronger effect = lower value 0.958 | S. cerevisiae deletion strains, locus YOR290C, strain snf2, stronger effect = lower value 1.12 | S. cerevisiae deletion strains, locus YPL051W, strain arl3, stronger effect = lower value 0.981 | S. cerevisiae deletion strains, locus YPL078C, strain atp4, stronger effect = lower value 1.03 | S. cerevisiae deletion strains, locus YPL106C, strain sse1, stronger effect = lower value 1.01 | S. cerevisiae deletion strains, locus YPL240C, strain hsp82, stronger effect = lower value 0.989
